The supplement of paper PMC10338343
± gives the standard deviation. Whole data set: some 6,600 sequences, median “pre-steady-state target cleavage rate” near 0.07, cut for the highest 2% near 0.72. The sample holds the highest values, similar sequences and a random draw of the others, so the mix is not that of the screen.

system: MIWI (PIWIL1) piRISC loaded with Kctd7 piRNA (30 nt); assay: pre-steady-state target cleavage rate (min^-1); MIWI and MILI are mouse PIWI proteins and EfPiwi is from a freshwater sponge; tags in brackets are library labels; higher = faster piRNA-guided slicing of the target; details: guide: Kctd7 piRNA 5'p-UGUUAAUCUCUCAGAGAAGGUGACAGUGAU; auxiliary factor: 500 nM mouse GTSF1
Procedure: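 Cleave-'n-Seq: a library of target RNAs (target site embedded in constant flanks, ACAGCATTCCGCGTTAGTGATATCCG... 5' flank; DNA-blocked outside the site) at 0.1 nM was incubated with 1 nM active mouse MILI or MIWI piRISC (synthetic 5'-monophosphorylated piRNA guide) with or without 500 nM mouse GTSF1 at 33 °C for 1 min to 16 h. Uncleaved targets were sequenced and normalised to non-target controls, and the pooled three trials were fitted to a burst-and-steady-state model to give the pre-steady-state cleavage rate (min^-1; k3 is constrained to at most 1e-4). Sequence is the target site only; target names encode pairing extent (gX:gY) and contiguous / 1-mismatch / 2-mismatch / bulge geometry. Fits with R² ≤ 0 are excluded.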

Point of comparison: AUCACUGUCACGUUCACUGAGAGAUUAACA, “pre-steady-state target cleavage rate” value 0.44 ± 0.025. Against it:
- UAGUCUGUCACCUUGUCUGAGAGAUUUUGA — lower, 0.197 ± 0.06
- AUCACUGUCACCUUCACUGAGAGAUUUUGA — within error, 0.339 ± 0.082
- UAGUCUGUCACCUUCACUGAGAGAUUUUGA — lower, 0.176 ± 0.046
- UUCACUGUCACCUUGUCUGAGAGAUUUUGA — higher, 1.06 ± 0.27
- UAGACUGUCACCUUGUCUGAGAGAUUUUGA — lower, 0.234 ± 0.066
- UACACUGUCACCUUCACUGAGAGAUUUUGA — lower, 0.302 ± 0.099
- AUCACUGUCACCUUCUCUGAGAGAUUUUGA — lower, 0.0948 ± 0.023
- AUCACUGUCACCUUGUCUGAGAGAUUUUGA — higher, 1.4 ± 0.36
- UACACUGUCACCUUCUGAGAGAGAUUUUGA — lower, 0.0616 ± 0.019
- AUCACUGUCACCUUGACUGAGAGAUUUUGA — higher, 0.839 ± 0.22
- UACACUGUCACCUUGACUGAGAGAUUUUGA — lower, 0.117 ± 0.039
- UACACUGUCACCUUGUCUGAGAGAUUUUGA — higher, 1.02 ± 0.24
- UAGUGACACACGUUGUCUGAGAGAUUAACA — lower, 0.0596 ± 0.011
- UAGUGACAGUCCUUCUCUGAGAGAUUAAACA — lower, 0.0368 ± 0.0052
- UAGUGACACAGCUUCUCUGAGAGAUUAUGA — lower, 0.00591 ± 0.0022
- UUCACUGUCACCUGCUCUGAGAGAUUAACA — higher, 0.645 ± 0.031
- UACACUGUCACCUGCUCUGAGAGAUUAACA — higher, 0.571 ± 0.03
- UAGUCUGUCACCUUGCUCUGAGAGAUUAACA — within error, 0.47 ± 0.081
- UACACUGUCACCUUGCUCUGAGAGAUUAACA — higher, 1.01 ± 0.17
- AUCACUGUCACCUGCUCUGAGAGAUUAACA — higher, 0.673 ± 0.026
- AUCACUGUCACCUUGCUCUGAGAGAUUAACA — higher, 1.1 ± 0.18
- UACACUGUCACCUUGUCUGAGAGAUUAACA — lower, 0.355 ± 0.042
- AUCACUGUCACCUGUCUCUGAGAGAUUAACA — higher, 0.651 ± 0.038
- UUCACUGUCACCUUGCUCUGAGAGAUUAACA — higher, 0.747 ± 0.11
- UAGACUGUGACCUUCUCUGAGAGAUUAUCA — lower, 0.246 ± 0.033
- UAGACACUCACCUUCUCUGAGAGAUUAUGA — lower, 0.141 ± 0.031
- UAGUCUGUCACCUUCUCUGAGAGAUAAUGA — lower, 0.0204 ± 0.0082
- UUCACUGUCACCUUCUCUGAGAGUUUAUGA — higher, 0.71 ± 0.18
- UAGUGUGUCACCUUCUCUGAAGAGAUUAACA — lower, 0.00762 ± 0.0051
- UACACUCUCACCUUCUCUGAGUGAUUAACA — lower, 0.0216 ± 0.0064
- UAGUCUUUCACCUUCUCUGAGAGAUUAACA — lower, 0.265 ± 0.015
- UAGUGAGUCAGCUUCUCUGAGAGAAUAACA — lower, 0.199 ± 0.032
- UACACUGUCACCUUCUCUGUCAGAUUAACA — lower, 0.0245 ± 0.008
- UAGACUGUCACCUUUUCUGAGAGAUUAACA — higher, 0.732 ± 0.034
- AUCACUGUCACCUUUCUGAGAGAUUAACA — higher, 0.532 ± 0.025
- UAGACUGUCACCUUUCUCUGAGAGAUUAACA — higher, 0.538 ± 0.039
- UAGACUGUCACCUUUCUGAGAGAUUAACA — higher, 0.5 ± 0.033
- AUCACUGUCACCUUUUCUGAGAGAUUAACA — higher, 0.748 ± 0.029
- UUCACUGUCACCUUUUCUGAGAGAUUAACA — higher, 0.679 ± 0.028
- UAGUGAGUCACCUUCACUCAGAGAUUAACA — lower, 0.0317 ± 0.0057
- UUCACUGUCUCCUUCUCUGAGAGAUUAUCA — lower, 0.231 ± 0.035
- UAGUGACAGUGCUUCACUGAGAGAUUAACA — lower, 0.00805 ± 0.0033
- UAGUGACUCACGUUCUCUGAGAGAUUUUGA — lower, < 0.0001
- UAGAAUGUCACCUUCUCUGAGAGAUUAACA — higher, 0.652 ± 0.038
- AUCACUGUCACCUUCACUGAGAGAUUUACA — within error, 0.511 ± 0.082
- UUCACUGUCACCUUGUCUGAGAGAUUUACA — higher, 0.671 ± 0.12
- AUCACUGUCACCUUGUCUGAGAGAUUUACA — higher, 0.799 ± 0.14
- UACACUGUCACCUUGUCUGAGAGAUUUACA — higher, 0.989 ± 0.19
- UACACUGUCACCUUGUCUGAGAGUUUAACA — within error, 0.442 ± 0.11
- AUCACUGUCACCUUGUCUGAGAGUUUAACA — higher, 0.745 ± 0.15
- UUCACUGUCACCUUGUCUGAGAGUUUAACA — within error, 0.422 ± 0.077
- UAGUCUGUCACCUUGUCUGAGAGAUUUACA — lower, 0.25 ± 0.045
- UAGACUGUCACCUUGUCUGAGAGAUUUACA — higher, 0.659 ± 0.12
- UACACUGUGACCUUCUCUGAGAGAUUAACA — within error, 0.464 ± 0.037
- UAGUGACAGUCCUUCUCUGAGAGUAUUAACA — lower, 0.0116 ± 0.0023
- UAGUGUGUCACCUUCUCUGAGACAUUUACA — lower, 0.028 ± 0.0097
- UAGUGACACACCAACUCUGAGAGAUUAACA — lower, 0.0222 ± 0.0043
- UUCACUCAGACCUUCUCUGAGAGAUUAUGA — lower, 0.0052 ± 0.0036
- UAGUGAGACACCUUCUCUGAGAGAUUAAGA — lower, 0.0909 ± 0.019
- AACACUGUCACCUUCUCUGAGAGAUUAUGA — lower, 0.101 ± 0.021
- AUCACUGUCACUCUUCUCUGAGAGAUUAACA — higher, 0.53 ± 0.035
- UAGACUGUCACUCUUCUCUGAGAGAUUAACA — within error, 0.457 ± 0.032
- UUCACUGUCAUCUUCUCUGAGAGAUUAACA — higher, 0.596 ± 0.027
- UAGACUGUCAUCUUCUCUGAGAGAUUAACA — higher, 0.848 ± 0.051
- AUCACUGUCAUCUUCUCUGAGAGAUUAACA — higher, 0.827 ± 0.041
- UAGACUGUCAUCCUUCUCUGAGAGAUUAACA — lower, 0.262 ± 0.023
- AUCACUCUCACCUUCUCUGAGAGAUUAUGA — lower, 0.049 ± 0.018
- UAGACUGUCACCUUCUCUCAGAGUUUAACA — lower, 0.0473 ± 0.0063
- UAGUCUGACACCUUGUCUGAGAGAUUAACA — lower, 0.164 ± 0.022
- AUCAAUGUCACCUUCUCUGAGAGAUUAACA — higher, 0.672 ± 0.03
- UACACUGUCUCCUUCUCUGAGAGAUUAACA — higher, 0.599 ± 0.034
